The text below walks through data of PubChem BioAssay (NCATS).

The nature of experiment [1]: qHTS profiling for inhibitors of Plasmodium falciparum proliferation (AID 504749). Also: nearly all actives have a fitted effect of over 60% in size.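 As to activity, negative = inhibition: 0% = DMSO vehicle and full inhibition = artemisinin control.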 The conditions noted are these: P. falciparum in erythrocytes, SYBR Green DNA, 72 h. In outline: (§1)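 Each compound contacts P. falciparum-infected red blood cells for 72 h at 37 C; lysis buffer (Tris, EDTA, saponin, Triton X, SYBR Green I) is added and fluorescence measured next morning; values normalized to controls.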
(Quantitative high-throughput screening tests each substance at several concentrations.)

The test system of the next experiment is 3D7. The experiment is described as above. Conditions: P. falciparum in erythrocytes, SYBR Green DNA, 72 h; series mostly up to 28.7 µM. The method, boiled down: as §1
Another experiment deals with 7G8. The experiment is described as above. Conditions: P. falciparum in erythrocytes, SYBR Green DNA, 72 h; series mostly up to 28.7 µM. The method, boiled down: as §1
Another experiment deals with AA1029. The experiment is described as above. The conditions noted are these: P. falciparum in erythrocytes, SYBR Green DNA, 72 h; series mostly up to 28.7 µM. The method, boiled down: as §1
The next experiment concerns AS120. The experiment is described as above. The conditions noted are these: P. falciparum in erythrocytes, SYBR Green DNA, 72 h; series mostly up to 28.7 µM. In outline:
as §1

A further experiment concerns ATS189. The experiment is described as above. Conditions: P. falciparum in erythrocytes, SYBR Green DNA, 72 h; series mostly up to 28.7 µM. In outline:
as §1

A further experiment deals with ATS95. The description is as above. Conditions: P. falciparum in erythrocytes, SYBR Green DNA, 72 h; series mostly up to 28.7 µM. The method, boiled down: as §1
The subject of another experiment is C2A. Described as above. The conditions noted are these: P. falciparum in erythrocytes, SYBR Green DNA, 72 h; series mostly up to 28.7 µM. The method, boiled down: as §1
A further experiment relates to CP185. The description is as above. Conditions: P. falciparum in erythrocytes, SYBR Green DNA, 72 h; series mostly up to 28.7 µM. The method, boiled down: as §1
The test system of the next experiment is CP191. The experiment is described as above. Conditions: P. falciparum in erythrocytes, SYBR Green DNA, 72 h; series mostly up to 28.7 µM. The method, boiled down:
as §1

For another experiment, the system named is CP192. The description is as above. The conditions noted are these: P. falciparum in erythrocytes, SYBR Green DNA, 72 h; series mostly up to 28.7 µM. The method, boiled down: as §1
A further experiment deals with CP194. The experiment is described as above. Conditions: P. falciparum in erythrocytes, SYBR Green DNA, 72 h; series mostly up to 28.7 µM. The method, boiled down:
as §1

Another experiment concerns CP201. Described as above. The conditions noted are these: P. falciparum in erythrocytes, SYBR Green DNA, 72 h; series mostly up to 28.7 µM. In outline:
as §1

For another experiment, the system named is CP203. The experiment is described as above. The conditions noted are these: P. falciparum in erythrocytes, SYBR Green DNA, 72 h; series mostly up to 28.7 µM. The method, boiled down:
as §1

A further experiment deals with CP211. Described as above. The conditions noted are these: P. falciparum in erythrocytes, SYBR Green DNA, 72 h; series mostly up to 28.7 µM. In outline:
as §1

In another experiment the test system is CP215. Described as above. Conditions: P. falciparum in erythrocytes, SYBR Green DNA, 72 h; series mostly up to 28.7 µM. In outline: as §1
The test system of another experiment is CP217. The description is as above. The conditions noted are these: P. falciparum in erythrocytes, SYBR Green DNA, 72 h; series mostly up to 28.7 µM. The method, boiled down:
as §1

The subject of another experiment is CP237. The experiment is described as above. Conditions: P. falciparum in erythrocytes, SYBR Green DNA, 72 h; series mostly up to 28.7 µM. The method, boiled down:
as §1

Where [2] appears, read: at 28.7 µM (top of the series), parasite line A.
Setting [3] is: at 28.7 µM (top of the series), parasite line B.
Setting [4] is: at 12.8 µM (top of the series), parasite line A.
The mark [5] stands for this setting: at 12.8 µM (top of the series), parasite line B.

Several values for one entry are separate records, joined by “and”; a condition that tells them apart may be missing. Identical values can stand only once. Records with an inconclusive call do not appear. Unmarked numbers belong to inactive results. Activity calls are given as the source filed them. Calls follow the shape of the dose curve; as a rule, active = well fitted inhibition curve with a large enough effect; inconclusive = small, poorly fitted or top-dose-only effect; inactive = flat fitted curve, though single readings scatter.
Potency is read from the fitted curve at half-maximal effect.

In the case of `CC(=O)Oc1ccc(C2(c3ccc(OC(C)=O)cc3)C(=O)Nc3ccccc32)cc1`, the activity, negative = inhibition in experiment [1] (setting [2]) is 5.01% and 7.68%; in experiment [1] (setting [3]), 2.92% and 4.08%. Further, the Potency result in the experiment with 3D7, with 7G8, with AA1029, with AS120, with ATS189 and with ATS95 was “inactive” in each case. Also, the Potency result in the experiment with C2A, with CP185, in the experiment on CP191, with CP192, in the experiment on CP194 and with CP201 was “inactive” each time. Moreover, the Potency entry in the experiment with CP203, in the experiment with CP211, with CP215, in the experiment with CP217 and in the experiment on CP237 was “inactive” in each case.

As to `O=C(Oc1ccccc1C(=O)O)c1ccccc1O`, the figures for the activity, negative = inhibition in [1] (setting [2]) and in experiment [1] (setting [3]) were 0.597% and 10.5%, respectively. Further, the Potency result in the experiment with 3D7, in the experiment on 7G8, with AA1029, with AS120, with ATS189 and in the experiment with ATS95 was “inactive” throughout. For the same compound, the Potency entry in the experiment with C2A, in the experiment on CP185, in the experiment on CP191, in the experiment on CP192, in the experiment with CP194 and in the experiment with CP201 was “inactive” each time. Also, the Potency result in the experiment on CP203, in the experiment with CP211, in the experiment with CP215, in the experiment with CP217 and in the experiment on CP237 was “inactive” each time.

On to `Nc1ccc(S(=O)(=O)NC(=O)c2ccccc2)cc1`, for which the activity, negative = inhibition was 10.4% in experiment [1] (setting [4]) and 13.1% in experiment [1] (setting [5]). Besides, the Potency entry in the experiment with 3D7, with 7G8, in the experiment with AA1029, with AS120, in the experiment on ATS189 and in the experiment with ATS95 was “inactive” each time. Besides, the Potency entry with C2A, with CP185, with CP191, with CP192, with CP194 and in the experiment on CP201 was “inactive” each time. For the same compound, the Potency result in the experiment with CP203, in the experiment with CP211, with CP215, in the experiment on CP217 and with CP237 was “inactive” each time.

In the case of `CNCCCC1c2ccccc2C=Cc2ccccc21`, the activity, negative = inhibition is 3.94% in experiment [1] (setting [4]) and -1.98% in [1] (setting [5]). The Potency entry with 3D7, in the experiment with AS120, in the experiment on ATS189, with C2A, with CP185 and with CP192 was “inactive” each time. The Potency result in the experiment with CP201, in the experiment with CP211 and in the experiment on CP237 was “inactive” in each case. Moreover, the Potency in the experiment with 7G8 was 5.62 µM (active).

For `CC(C)(C)C(=O)NCCCC(=O)O`, the activity, negative = inhibition in experiment [1] (setting [2]) is 13.3%; in experiment [1] (setting [3]), -4.47%. For the same compound, the Potency result in the experiment on 3D7, in the experiment with 7G8, in the experiment on AA1029, with AS120, in the experiment on ATS189 and in the experiment with ATS95 was “inactive” each time. Besides, the Potency result with C2A, with CP185, in the experiment with CP191, in the experiment with CP192, with CP194 and in the experiment with CP201 was “inactive” throughout. Also, the Potency entry in the experiment on CP203, in the experiment on CP215, in the experiment with CP217 and in the experiment on CP237 was “inactive” in each case.

For `CC(=O)c1ccc2c(c1)N(CCCN(C)C)c1ccccc1S2`, the activity, negative = inhibition was 7.32% in experiment [1] (setting [4]) and -24.3% in experiment [1] (setting [5]). In addition, the Potency entry in the experiment with 3D7, in the experiment on 7G8, in the experiment on AA1029, in the experiment on AS120, in the experiment with ATS189 and in the experiment with ATS95 was “inactive” throughout. In addition, the Potency result with C2A, with CP185, in the experiment with CP191, with CP192, with CP201 and in the experiment on CP211 was “inactive” in each case. The Potency entry with CP215, in the experiment on CP217 and in the experiment with CP237 was “inactive” throughout.

Consider `O=C(O)CC(O)C(=O)O` (centres undefined), for which the activity, negative = inhibition is 10.4% in [1] (setting [2]) and 3.5% in experiment [1] (setting [3]). The Potency entry with 3D7, with 7G8, with AA1029, with AS120, with ATS189 and with ATS95 was “inactive” in each case. Also, the Potency result in the experiment on C2A, in the experiment with CP185, with CP191, with CP192, in the experiment on CP194 and in the experiment with CP201 was “inactive” in each case. The Potency result with CP203, with CP211, in the experiment on CP215, in the experiment with CP217 and in the experiment with CP237 was “inactive” throughout.

For `NC(CSCC(=O)O)C(=O)O` (centres undefined), the activity, negative = inhibition in experiment [1] (setting [2]) is -7.77%; in [1] (setting [3]), -0.351%. Also, the Potency result with 3D7, in the experiment on 7G8, in the experiment on AA1029, in the experiment on AS120, in the experiment on ATS189 and with ATS95 was “inactive” throughout. Besides, the Potency result in the experiment with C2A, in the experiment with CP185, in the experiment on CP191, in the experiment on CP192, in the experiment with CP194 and with CP201 was “inactive” each time. In addition, the Potency result in the experiment on CP203, in the experiment with CP211, with CP217 and with CP237 was “inactive” each time.

As to `CCCCOc1cc(C(=O)OCCN(CC)CC)ccc1N`, the activity, negative = inhibition was 8.11% in [1] (setting [4]) and 4.89% in experiment [1] (setting [5]). For the same compound, the Potency entry with 3D7, with 7G8, in the experiment with AA1029, in the experiment on AS120, in the experiment on ATS189 and in the experiment with C2A was “inactive” throughout. The Potency result in the experiment on CP185, in the experiment with CP191, in the experiment with CP192, with CP194, with CP201 and with CP203 was “inactive” in each case. The Potency result in the experiment on CP211, in the experiment with CP215, with CP217 and in the experiment on CP237 was “inactive” throughout.
